Data as given in PubChem BioAssay (NCI).
The panel holds about 79,000 compounds, 15% with a hit somewhere; the sample as a whole holds those more often. A number with no mark means an inactive call. Activity calls are given as the source filed them. Cut-off read from the data, not from the text of the source: active = growth inhibition above about 70%; inactive = the rest. Where a SMILES comes first, the peptide text is derived from it.

Legend:
[1] = NCI Yeast Anticancer Drug Screen. Data for the rad50 strain (AID 155);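 note: 0% = growth of vehicle-only cultures of the same strain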; conditions: S. cerevisiae rad50 strain growth inhibition; at 50.0 µM; hits give high values
In short: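 Cells are treated with compound, grown, and their growth is then scored against vehicle-only cultures of the same repair-deficient yeast strain.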

[2] = NCI Yeast Anticancer Drug Screen. Data for the mec2-1 strain (AID 157); conditions: S. cerevisiae mec2-1 strain, at 50.0 µM, hits give high values
In short: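 Compounds were applied to mec2-1 yeast cells. Their growth was then compared with that of vehicle-treated cultures to give growth inhibition.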

[3] = NCI Yeast Anticancer Drug Screen. Data for the sgs1 mgt1 strain (AID 161);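 note: 0% = growth of cultures given vehicle only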; conditions: S. cerevisiae sgs1 mgt1 strain, at 50.0 µM, hits give high values
In short: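 Percent growth inhibition was derived by comparing compound-exposed mutant yeast with vehicle-exposed cultures. The strain carries alterations in DNA damage repair.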

[4] = NCI Yeast Anticancer Drug Screen. Data for the cln2 rad14 strain (AID 165);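 note: 0% = growth equal to vehicle treated cultures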; conditions: S. cerevisiae cln2 rad14 strain, at 50.0 µM, hits give high values
In short: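 Strain: cln2 rad14 yeast, altered in cell cycle control and DNA damage repair. Read-out: growth inhibition vs vehicle.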

[5] = NCI Yeast Anticancer Drug Screen. Data for the bub3 strain (AID 167); conditions: S. cerevisiae bub3 mutant strain, at 50.0 µM, hits give high values
In short: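 Part of a panel of yeast mutants defective in DNA damage repair or cell cycle regulation. Each strain is grown with compound, and inhibition is calculated relative to solvent-treated cultures.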

[6] = NCI Yeast Anticancer Drug Screen. Data for the mlh1 rad18 strain (AID 175); conditions: S. cerevisiae mlh1 rad18 strain growth inhibition; at 50.0 µM; hits give high values
In short: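 A repair-deficient yeast strain is exposed to test compound, and growth is scored relative to vehicle-treated controls.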

SMILES | growth inhibition [1] | growth inhibition [2] | growth inhibition [3] | growth inhibition [4] | growth inhibition [5] | growth inhibition [6]
CCOC(=O)C(NNc1ccccc1)C(=O)C(F)(F)F (configuration not stated) | 10.9% | 3.2% | -9.3% | -18.8% | 1.35% | 18.6%
CNCC(O)(C(=O)O)C(=O)O | -12.6% | -45.9% | -32.9% | 6.05% | -29.1% | -7.95%
CC(C)NC(=O)C1C2C=CC(CC2)C1C(=O)NC(C)C (configuration not stated) | 6.2% | 20.1% | 22.6% | -5.7% | 11.3% | 10.2%
COC(=O)C(C(=O)C(=O)Nc1cccc([N+](=O)[O-])c1)c1nc2ccc([N+](=O)[O-])cc2[nH]c1=O (configuration not stated) | 37.6% | 17.6% | -10.2% | -37.8% | 9.2% | 46.5%
C/C=C/C(=O)OCCc1ccccc1 | 21.8% | 3.4% | 3.75% | -5.5% | 12.8% | 27.5%
Cc1cccc(-c2cc(=O)c3c(C)cc(C)nc3[nH]2)c1 | -2.1% | 2.7% | 21.9% | 24.8% | 24.1% | -39.4%
CN(C)c1nc2nccnc2c(=O)[nH]1 | 11.4% | -1.75% | -11.2% | -52.5% | 6.45% | -14.3%
CCCc1cc(OC(=O)c2c(O)cc(OC)cc2CCC)cc(O)c1C(=O)O | 35.1% | 44.1% | 15.9% | 49.2% | 32% | 24.5%
CCOc1ccc2[nH]c(C)c(CC(=O)O)c2c1 | -3.7% | -9.25% | -13.5% | -16.4% | 9.3% | -7.2%
Cc1ccc(N=Nc2c(O)ccc3n[nH]nc23)cc1 | 2.75% | 0.2% | 31.9% | -46% | 18.9% | 6.95%
NCCCCC(NC(=O)C(N)Cc1cnc[nH]1)C(=O)O (stereo not drawn) (H-His-Lys-OH; configuration not given here) | 4.1% | -5.75% | -4% | 13.3% | 7.55% | -12.2%
CCCCCCCCCCCCCCCc1nnc(SC)s1 | -22.6% | -39% | -14.9% | 15.3% | -3.15% | 11.2%
CCCCCCCCCCCCCCCC(=O)N(CCCC)CCCC | 3.55% | 5.7% | -4.05% | 11.9% | 3.4% | 8.85%
COCN1COCN(C)C1=O | 8.5% | 7.3% | -1.55% | 11.6% | 23.9% | 9.1%
O=C(NC(=S)Nc1cccc2ccccc12)c1ccccc1F | 30.9% | 15.1% | 37.1% | 5.3% | 44% | 28.4%
Oc1ccc(NCc2ccccc2)cc1 | 32.9% | 8.45% | 16.9% | -3.15% | 21.6% | 16.9%
Nc1ncnc2c1ncn2[C@@H]1C[C@H]1CO | -39.6% | 10.8% | -23.6% | 12.1% | 20.6% | -23.4%
C[n+]1ccccc1/C=C/c1ccc([N+](=O)[O-])cc1 | 9% | 5.8% | 13.2% | -10.3% | -1.8% | 6.3%
COC(=O)C(=O)C1CCc2c(ccc3c2CCCC3)C1 (configuration not stated) | 0.8% | 17.4% | 22.9% | -8.8% | 8.2% | 10.2%
O=C(O)/C(Cl)=C(\Cl)C(=O)NC1C2CC3CC(C2)CC1C3 (configuration not stated) | 14.4% | 10.3% | 13.8% | 28.8% | 3.6% | 19.6%
CCC1(O)CC2CN(CCc3c([nH]c4ccccc34)C(C(=O)OC)(c3cc4c(cc3OC)N(C)C3C(O)(C(N)=O)C(O)C5(CC)C=CCN6CCC43C65)C2)C1 (configuration not stated) (tested in a mixture with another compound) | -2.3% | -21.1% | -0.35% | 2.7% | 1.05% | 20.7%

SMILES | growth inhibition [1] | growth inhibition [2] | growth inhibition [3] | growth inhibition [4] | growth inhibition [5] | growth inhibition [6]
CCCC(C)C1(CC)NC(C)(C)CC(C)O1 (configuration not stated) | 2.75% | 0.8% | -5.75% | -29.4% | 4.9% | 1.2%
CCCCN(CCO)CCO | -4.95% | -8.45% | 9.3% | 14.8% | 9.4% | 2.75%
CC(C)C1CCC(C)(C=O)C1 (configuration not stated) | -19.7% | -0.5% | -14.3% | -7.85% | -5.75% | -26.9%
Cc1ccc(NC(=O)C(c2ccccc2)c2ccccc2)cc1 | 0.15% | 19.4% | 3.8% | -2.55% | 20.2% | 6.75%
O=c1c(Cl)cc(Cl)cn1S(=O)(=O)c1ccc([N+](=O)[O-])cc1 | 99.1% (active) | 95.3% (active) | 98.9% (active) | 98.7% (active) | 97.7% (active) | 98.9% (active)
C(=C(Sc1ccccc1)Sc1ccccc1)C(Sc1ccccc1)c1ccccc1 (configuration not stated) | 12.5% | 21.9% | -5.35% | 10.8% | 20.7% | -13.6%
Nc1cccc(S(N)(=O)=O)c1 | 10.4% | -5.65% | -0.85% | -40% | 12.2% | 1.4%
O=C(O)C1Cc2c([nH]c3ccccc23)C(CCCCO)N1 (configuration not stated) | -31.6% | -7.85% | -15.9% | -15.4% | -26.4% | -11.3%
CC(C)(C)c1ccc(OS(=O)(=O)c2ccccc2)c(Cl)c1 | -8.25% | -1.15% | -1.55% | -14.1% | 1.5% | 0.85%
CN1CCN(c2nc3c(c(=O)n(C)c(=O)n3C)n2C)CC1 | -4.9% | 5.35% | -18.8% | -6.1% | -11% | 6.2%
CCN(CC)C1CS(=O)(=O)OC2=C1CSCC2 (configuration not stated) | -2.4% | 19.1% | 11.3% | 3.75% | 4.35% | -31.5%
O=[N+]([O-])c1ccc(-c2csc(Nc3ccccn3)n2)o1 | 81.1% (active) | 38.3% | 84.7% (active) | 31.4% | 40.8% | 92.5% (active)
OCC1NC(COC2OC(CO)C(O)C(O)C2O)C(O)C(O)C1O (configuration not stated) | -17.5% | -14.9% | -19% | 17.1% | -0.25% | -6.25%
COC(=O)C(Cl)(Cl)c1nc(NC(C)=O)[nH]c(=O)c1Cl | 0.45% | 13.3% | 3.65% | -20% | -16.4% | 0.45%
COc1ccc(CCNC(=S)N/C=C\c2nc3ccccc3[nH]c2=O)cc1OC | 11.1% | 2.8% | 6.15% | 11.3% | 8% | 19.9%
CC(=O)OCC(=O)COC(C)=O | -4.95% | -6.35% | -8.4% | 8.5% | -2.2% | -8.55%
C/C=C/C=N/NS(=O)(=O)c1ccc(C)cc1 | 11.3% | 17.8% | -4.1% | -45.4% | -1% | -12.4%
CC(C)/C=N\n1c(N)c(C#N)c(C#N)c1C(C)C | -4.9% | -5.2% | -37% | 5.95% | -52.8% | -33.6%
COc1ccc2cc1Oc1ccc(cc1)CC1=NCCc3cc(OC)c(OC)c(c31)Oc1cc3c(cc1OC)CCN(C)C3C2 (configuration not stated) | -8.75% | -14.6% | -12.4% | 4.5% | 3.15% | 9.4%
CNC(=O)C(c1ccccc1)C(F)(F)F (configuration not stated) | 8.1% | 3.9% | -6.7% | -12.4% | 10.3% | 4.3%
Nc1cccc(OCCOc2ccccc2[N+](=O)[O-])c1 | 5% | 26.6% | 28.1% | -4.7% | 29.5% | 18.9%
